Most compounds without a hit are left out; they make up all but 1.8% or so of the library.
PAD4 inh: human PAD4 inhibitors, primary screen, biochemical, fluorescence polarization, 1536-well format. Protein-arginine deiminase type-4 (Homo sapiens), Q9UM07. recombinant PAD4, RCA probe fluorescence polarization. inhibition, % at 6.36 µM. 330,000 tested, 0.41% active;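 active = percent inhibition above a cutoff equal to the mean of all tested compounds plus 3 SD, cut at about 15% in these data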;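 also: 0% = PAD4 with RCA probe and DMSO and 100% = probe without PAD4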
LYPLA1 inh: LYPLA1 inhibitors, primary screen, counter-screen for PME1 inhibitor project, biochemical, fluorescence polarization, FP-Rh probe ABPP; 320,000 tested, 0.16% active; Acyl-protein thioesterase 1 (Homo sapiens), O75608; recombinant LYPLA1; inhibition, % at 5.9 µM;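 active = inhibition above the mean of all tested compounds plus 3 SD, set per campaign, cut at about 14% in these data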;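 also: inhibitors block serine hydrolase probe labeling of LYPLA1 so polarization falls; 0% = enzyme with DMSO and 100% = wells lacking LYPLA1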
Target sequence (O75608 whole entry, looked up): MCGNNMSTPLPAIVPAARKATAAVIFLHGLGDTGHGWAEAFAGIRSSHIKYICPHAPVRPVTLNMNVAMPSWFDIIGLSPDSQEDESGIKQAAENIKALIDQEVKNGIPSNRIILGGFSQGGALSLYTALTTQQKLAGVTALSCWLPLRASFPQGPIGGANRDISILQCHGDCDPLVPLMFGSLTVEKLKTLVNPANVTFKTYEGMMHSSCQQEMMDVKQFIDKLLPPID
PME-1 primary: PME-1 inhibitors via competitive probe labeling, primary screen, biochemical, fluorescence polarization, FP-Rh probe, HTS; Protein phosphatase methylesterase 1 (Homo sapiens), Q9Y570; recombinant PME-1; inhibition, % at 5.9 µM; 320,000 tested, 0.53% active; AID 2130, 2009;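 active = inhibition above the campaign mean of all compounds plus 3 SD, cut at about 26% in these data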;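 also: competitive labeling of PME-1 active site by serine hydrolase directed probe; 0% = PME-1 with DMSO and 100% = wells lacking PME-1 enzyme; inhibitors block probe labeling so polarization falls and inhibition rises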
Fam108B inh: mouse Fam108B serine hydrolase inhibitors, primary screen, counter-screen for RBBP9 inhibitor project, biochemical, fluorescence polarization; AID 1947, 2009; 300,000 tested, 0.33% active; inhibition, % at 9.51 µM; recombinant Fam108B, FP-Rh probe fluorescence polarization;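 active = inhibition above the screen mean inhibition plus 3 SD, computed separately per campaign, cut at about 18% in these data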;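 also: inhibitors lower polarization as less probe binds the enzyme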
LYPLA2 inh: LYPLA2 inhibitors, primary screen, counter-screen for PME1 inhibitor project, biochemical, fluorescence polarization, FP-Rh probe ABPP. Acyl-protein thioesterase 2 (Homo sapiens), O95372. recombinant LYPLA2. inhibition, % at 5.9 µM. 320,000 tested, 0.38% active. AID 2177, 2009;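 active = inhibition above the screen-wide mean plus 3 SD, limit set per campaign, cut at about 26% in these data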;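 also: 0% = LYPLA2 with DMSO and 100% = wells lacking LYPLA2 enzyme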
GSTO1 inh: inhibitors of recombinant GSTO1, primary screen, counter-screen for RBBP9 inhibitor project, biochemical, fluorescence polarization | 300,000 tested, 1.1% active | activity-based probe fluorescence polarization | Glutathione S-transferase omega-1 (Homo sapiens), P78417 | inhibition, % at 5.96 µM;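 active = inhibition above the campaign mean inhibition plus 3 SD, cut at about 35% in these data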;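 also: 0% = GSTO1-1 with DMSO and 100% = wells lacking GSTO1-1 enzyme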
Target sequence (P78417 whole entry, looked up): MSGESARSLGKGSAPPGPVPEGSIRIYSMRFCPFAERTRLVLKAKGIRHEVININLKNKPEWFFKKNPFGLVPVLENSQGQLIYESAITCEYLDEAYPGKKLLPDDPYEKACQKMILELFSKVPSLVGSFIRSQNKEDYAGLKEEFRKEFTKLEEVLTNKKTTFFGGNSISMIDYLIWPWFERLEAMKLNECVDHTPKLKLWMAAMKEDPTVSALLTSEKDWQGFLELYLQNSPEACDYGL
Fam108b confirm: mouse Fam108b serine hydrolase inhibitors, confirmation, counter-screen for RBBP9 inhibitor project, biochemical, fluorescence polarization, triplicate | inhibition, % at 9.51 µM | 930 tested, 44% active | shares compounds with Fam108B inh | recombinant Fam108b, FP-Rh probe fluorescence polarization;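 active = inhibition above a limit from the primary screen, the mean over all compounds plus 3 SD, cut at about 19% in these data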;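 also: 0% = median of active Fam108b wells and 100% = catalytically dead S170A mutant; inhibitors free the probe so polarization falls as inhibition rises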
Fam108b inh: inhibition of mouse Fam108b by HTS hits, late-stage follow-up, biochemical, gel-based ABPP, soluble recombinant form; shares compounds with Fam108B inh; fluorophosphonate probe; inhibition, % at 20 µM; 260 tested, 44% active; AID 588649, 2011; in the data active = inhibition above about 40%
* = called active by the depositor; · = not tested or not shown.

SMILES	PAD4 inh	LYPLA1 inh	PME-1 primary	Fam108B inh	LYPLA2 inh	GSTO1 inh	Fam108b confirm	others
COc1ccc2c(c1)cc(C(=O)N/N=C/c1c(O)c(C(=O)O)cc3ccccc13)n2C	-8	4	49*	43*	13	9	17
Cc1ccc(/C=C2\C(=O)ON=C2c2ccccc2)o1	-7	1	-5	1	-2	1	·
COC(=O)c1oc2ccc(OC)cc2c1N	-4	1	-1	3	1	-1	·
O=C1CCCc2oc3ccc(NS(=O)(=O)c4cccc5cccnc45)cc3c21	4	0	3	-1	4	-5	·
Cc1ccc(NS(=O)(=O)c2cc([N+](=O)[O-])ccc2NNC(=S)Nc2cc(C)ccc2C)c(C)c1	-7	-13	23	27*	4	-11	-16
Cn1c(O)c(C=NNC(=O)c2cc3ccccc3cc2O)c2ccccc21	·	·	·	·	·	·	·	Fam108b inh=55*
CCOC(=O)c1ccccc1NC(=O)COC(=O)C1CCCC1	-3	4	-1	2	2	2	·
Oc1ccc(Cl)cc1CNc1cccc2cccnc12	-2	-6	7	21*	1	35*	0
COC1=CC(=O)C(O)=C(CCCCCCCC=CCCCCCCCC2=C(O)C(=O)C=C(OC)C2=O)C1=O	·	·	·	·	·	·	·	Fam108b inh=35
CCC(C(=O)NCCCN1CCCCCC1)n1nc(C)c2sc3ccccc3c2c1=O (stereo not given)	2	-2	1	4	2	1	·
O=C(Nc1nc(-c2ccc(Cl)s2)cs1)c1ccncc1	2	-1	-4	3	0	9	·
COc1ccc(S(N)(=O)=O)cc1C(=O)OCC1CCCCC1	-1	2	-1	2	-2	5	·
COc1ccc(/C=N/Nc2cc(C)nc3ccc(Br)cc23)cc1	-3	-9	35*	20*	-20	-7	-1
CN=C1N(C)C[C@@H]2[C@@H]3C(=O)N(C)C(=O)[C@@H]3[C@](C)(C(=O)OC)N12	-3	·	·	·	·	·	·
COc1cccc(NC(=O)CN(C)C(=O)C2CCN(C(=O)c3ccccc3C)CC2)c1	0	-2	2	19*	-1	8	0
CCOC(=O)c1cnc2cc(-c3ccc(Br)cc3)nn2c1C	4	0	4	-2	9	2	·
O=C(c1cc2ncc(Br)cn2n1)N1CCOCC1	-1	-3	-2	1	-6	7	·
O=C(Nc1cccc(Cl)c1)c1cc(N=Nc2ccc([N+](=O)[O-])cc2Cl)ccc1O	4	-11	22	26*	-12	-8	-1
CN(C)c1ccc(NC(=O)CSc2nc(N)c(C(=O)Nc3ccc(N(C)C)cc3)s2)cc1	2	-13	20	19*	1	20	-6
CCOC(=O)/C(=N/Nc1ccccc1)c1csc(Nc2ccccc2)n1	-5	-14	10	22*	-8	3	-7
O=[N+]([O-])c1ccc(N/N=C/c2cccc(O)c2O)cc1	1	-11	33*	19*	-7	22	93*
O=[N+]([O-])c1cccc(-c2nc(-c3cccs3)c(-c3cccs3)[nH]2)c1	-1	-4	32*	26*	8	-3	7
O=C(C1CCCN(S(=O)(=O)c2cccnc2)C1)N1CCn2c1nc1ccccc12 (stereo not given)	-5	0	-8	1	-8	-4	·
COc1ccc2nc(-n3c(O)c(C4=c5ccccc5=NC4=O)[nH]c3=S)sc2c1	-4	-6	54*	37*	2	30	36*	Fam108b inh=0
O=C/C=C/c1c(-c2ccccc2)cc2oc3ccccc3cc1-2	-8	2	6	27*	-6	31	-12
SMILES	PAD4 inh	LYPLA1 inh	PME-1 primary	Fam108B inh	LYPLA2 inh	GSTO1 inh	Fam108b confirm	others
Cc1ccc(NC(=O)CN2C(=O)N/C(=C/c3ccc4c(c3)OCCO4)C2=O)cc1	-5	-1	-8	-10	-1	-6	·
O=[N+]([O-])c1cc(Cl)cc(/C=N/Nc2nc3ccccc3s2)c1O	-4	5	20	33*	4	14	9
Cc1nc2ccccc2c(=O)n1/N=C/C=C/c1ccccc1	-1	0	1	24*	6	7	83*
COc1ccc(-c2nc(-c3cccs3)c(-c3cccs3)[nH]2)cc1OC	1	-3	13	10	-5	3	·
O=C(N/N=C/c1ccc(O)cc1)c1cccc(N/N=C/c2ccc(O)cc2)c1	-5	-14	31*	56*	-1	-15	48*
O=C(c1ccco1)N1CCN(c2cc(N3CCOCC3)c(F)cc2[N+](=O)[O-])CC1	1	1	0	3	2	5	·
Fc1ccc(C2Nc3cccc4cccc(c34)N2)cc1	-2	-8	11	33*	-4	37*	11
O=C(Nc1ccc(Nc2ccccc2)cc1)Nc1ccccc1Cl	-5	-17	31*	22*	-1	-5	-2
O=C(O)CCCN1C(=O)/C(=C\c2ccc(-c3nc4ccccc4s3)o2)SC1=S	-5	2	-5	20*	9	22	11
N#C/C(=C/c1ccc(O)c(O)c1)c1nc2ccccc2[nH]1	-10	-15	29*	27*	5	-23	29*
C=C(C)Cn1c(SCC(=O)N/N=C/c2c(O)ccc3ccccc23)nc2ccccc2c1=O	-5	-4	-10	29*	-8	15	-15
CC1CC(C)CN(CC(O)COCCOc2ccc(Br)cc2)C1 (stereo not given)	0	1	4	-1	1	2	·
O=C(CSCc1cccc(Br)c1)N/N=C/c1ccc2c(c1)OCO2	1	2	-7	2	6	-5	·
Cc1ccc(-c2nn(-c3ccccc3)cc2/C=C/C(=O)Nc2nccs2)cc1	-3	-2	-9	-3	-13	-1	·
CC(=O)N1CCC2(CC1)C/C(=N\NC(=S)Nc1ccccc1F)c1cc(O)ccc1O2	1	10	16	3	19	-36	·
O=C(C1CCCN1S(=O)(=O)c1cccc2cccnc12)N1CCn2c1nc1ccccc12 (stereo not given)	-6	2	-2	2	-5	5	·
COc1ccccc1C(=O)NCCC(=O)N1CCN(S(=O)(=O)c2ccc(Cl)cc2)CC1	-5	4	-2	·	5	·	·

Source: PubChem BioAssay
